These results are taken from PubChem BioAssay AID1851 (National Center for Advancing Translational Sciences (NCATS), 2009).

About 5,800 (36%) of roughly 16,000 compounds were called active. Not shown: some 23% with an inconclusive outcome. Some of the results follow. Values without a mark were called inactive. Calls come from the whole dose curve; as a rule, active = well fitted curve in the direction sought with a large enough effect; inconclusive = small, poorly fitted or top-dose-only effect, or effect the other way; inactive = no such curve, though single readings can be large or run the other way.
% is set by controls: 0 for no effect and ±100 for the full control effect.

This experiment deals with Cytochrome P450 2C19 (Homo sapiens) (UniProt P33261). Kind of experiment: Cytochrome panel assay with activity outcomes. Particulars: recombinant CYP, pro-luciferin dealkylation, luminescence, p450-cyp2c19; series mostly up to 57.1 µM.
Cytochrome P450 2C19 (Homo sapiens), sequence (P33261 whole entry, looked up): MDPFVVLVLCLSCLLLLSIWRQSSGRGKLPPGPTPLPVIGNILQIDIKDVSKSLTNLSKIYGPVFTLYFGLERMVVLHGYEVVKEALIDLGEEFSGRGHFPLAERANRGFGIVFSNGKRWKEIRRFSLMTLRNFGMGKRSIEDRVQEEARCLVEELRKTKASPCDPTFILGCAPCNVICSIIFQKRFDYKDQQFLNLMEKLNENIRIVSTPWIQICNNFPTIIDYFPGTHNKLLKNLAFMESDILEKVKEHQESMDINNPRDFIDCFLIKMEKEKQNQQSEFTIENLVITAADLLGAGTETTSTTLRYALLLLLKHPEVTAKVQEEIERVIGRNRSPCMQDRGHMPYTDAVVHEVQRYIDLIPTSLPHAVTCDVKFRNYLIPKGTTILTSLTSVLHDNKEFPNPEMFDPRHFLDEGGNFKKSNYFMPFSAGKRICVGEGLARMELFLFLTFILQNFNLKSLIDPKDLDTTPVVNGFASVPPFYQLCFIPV
Turning to `CCOc1ccc(NC2=NCC(=O)N2Cc2cccs2)cc1`, the AC50 (as a rule, the concentration at which the activity in the assay is half-maximal) was 11.2 µM (active).
As to `CCNc1ncc2nc(-c3cccs3)c(=O)n(CCc3ccccc3)c2n1`, the AC50 entry was “inactive”.
The same measure, in the same setting: the value for `Cc1cccc(C)c1OC1(c2ccccc2)OC(=O)c2ccccc21` (stereo not given) was 0.251 µM (active).
As for `Cc1ccccc1N1C(=O)c2cc(S(N)(=O)=O)c(Cl)cc2N[C@H]1C`, the activity, negative = inhibition was 5.2% [at 25.6 µM].
Regarding `Nc1ccc(-c2sc(N)nc2-c2ccccc2)cc1`, the AC50 was 7.94 µM (active).
Same read-out and setting: the value for `C[C@H](N)C(=O)O` was “inactive”.
As to `Cc1cccc(Nc2ccncc2S(=O)(=O)NC(=O)NC(C)C)c1`, the activity, negative = inhibition was -12.7% [at 25.6 µM].
On to `Clc1ccc(Cl)c(SCCCN2CCNCC2)c1`, for which the activity, negative = inhibition was 11.4% [at 11.4 µM].
For the compound `O=c1c(-c2ccccc2)nc2cnc(N3CCOCC3)nc2n1Cc1cccs1`, the AC50 result was “inactive”.
On the same count and under the same terms, with `O=C1C[C@H](c2ccccc2)[C@@H](c2ccc(Br)cc2)O1` the figure was 0.398 µM (active).
On the same count and under the same terms, with `CC1(C)CC(NC(=O)c2ccc3c(c2)OCO3)CC(C)(C)N1` the entry was “inactive”.
The same measure, in the same setting: the value for `O=C1c2ccccc2C(=O)N1CCCCN(C(=O)c1cccc([N+](=O)[O-])c1)c1ccc(Cl)cc1` was 3.16 µM (active).
On to `COc1ncc2nc(-c3cccc(C#N)c3)c(=O)n(CCC#N)c2n1`, for which the AC50 entry was “inactive”.
The same measure, in the same setting: the value for `CC(=O)O[C@]1(C(C)=O)CC[C@@H]2[C@@H]3C=C(Cl)C4=CC(=O)[C@H]5C[C@@H]5[C@]4(C)[C@H]3CC[C@]21C` was “inactive”.
The same measure, in the same setting: the value for `COc1ccc(CNc2ncnc3ccc(-c4c(C)noc4C)cc23)c(OC)c1` was 10 µM (active); that for `COc1ccc(-n2c(=O)c(-c3ccc(Cl)cc3)nc3cnc(N4CCOCC4)nc32)cc1` was 25.1 µM (active); that for `Cc1ccc(C(=O)N/N=C\c2ccc[nH]2)cc1[N+](=O)[O-]` was “inactive”.
Same read-out and setting: with `CO[C@H]1[C@H](O[C@H]2O[C@@H](C)[C@@H](O[C@@H]3C[C@](C)(O)[C@H](OC(=O)CC(C)C)[C@H](C)O3)[C@@H](N(C)C)[C@@H]2O)[C@@H](CC=O)C[C@@H](C)[C@@H](O)/C=C\C=C/C[C@@H](C)OC(=O)C[C@H]1OC(C)=O` the entry was “inactive”; with `Cc1cc(NS(=O)(=O)c2ccc(NC(=O)CN3C(=O)c4ccccc4C3=O)cc2)nc(C)n1`, “inactive”; with `O=S(=O)(N/N=C\C=C\c1ccccc1)c1ccc(Br)cc1`, 2 µM (active).
As for `COCCn1c(=O)c(-c2cccs2)nc2cnc(N(C)C)nc21`, the AC50 result was “inactive”.
Still for that read-out and setting: with `CO[C@]1(NC(=O)Cc2cccs2)C(=O)N2C(C(=O)O)=C(COC(N)=O)CS[C@H]21` the entry was “inactive”; with `COc1ccc(C(=O)NC(=S)NC(C)C)cc1Br`, 2.24 µM (active); with `Cc1cc(NC(=O)C2CCCCC2)nc2c1c(=O)oc1ccccc12`, 8.91 µM (active).
In the case of `COc1ccc(C)cc1NC(=O)CN1CCN(S(=O)(=O)c2ccc(F)cc2)CC1`, the AC50 was 2.82 µM (active).
Consider `COc1ccc(CNc2ncnc3ccc(-c4cccc(NS(C)(=O)=O)c4)cc23)c(OC)c1`, for which the AC50 is 2.51 µM (active).
As to `N=C(N)SCc1ccc(Cl)cc1Cl` (tested in a mixture with another compound), the activity, negative = inhibition is -2.42% [at 11.4 µM].
On the same count and under the same terms, the value for `O=C(N/N=C1/C[C@@H](O)[C@@H](O)[C@@H]2[C@H]3C(=O)N(c4ccc(F)cc4F)C(=O)[C@@H]3CC[C@H]12)OCc1ccccc1` was -27.3% [at 11.4 µM].
As to `CC(C)C[C@H](NC(=O)N1CCCCCC1)C(=O)N[C@H](Cc1cn(C)c2ccccc12)C(=O)N[C@H](Cc1ccccn1)C(=O)O`, the AC50 result was “inactive”.
Consider `CCOC(=O)C(C)CC(C)C(=O)N1CCOCCN(C(=O)C(C)CC(C)C(=O)OCC)CCOCC1` (stereo not given), for which the AC50 is 10 µM (active).
Consider `COc1cc2c(CCNC(C)=O)c[nH]c2cc1O`, for which the AC50 entry is “inactive”.
Still for that read-out and setting: with `O=C(NCc1ccccc1Cl)C1CCN(S(=O)(=O)N2CCC3(CC2)OCCO3)CC1` the figure was 22.4 µM (active); with `Cc1ccccc1C(=O)Nc1cccc(NC(=S)NC(=O)c2cccs2)c1`, 3.55 µM (active); with `N[C@H](C(=O)O)[C@@H]1C[C@@H]1C(=O)O`, “inactive”.
The same measure, in the same setting: the value for `CCOc1cc(/C=C2/C(=N)N3C=CSC3=NC2=O)ccc1OCCCOc1ccccc1C` was 1 µM (active); that for `CCn1nc(C)c(NC(=O)/C=C/c2cnn(C)c2C)c1C` was “inactive”; that for `O=C(NCC1CCCO1)c1cc(-c2ccc(Cl)cc2Cl)on1` (stereo not given) was 15.8 µM (active).
Still for that read-out and setting: the value for `CCCCNC(=O)CCC(=O)Nc1ccc2nc(N3CCOCC3)cc(C)c2c1` was 25.1 µM (active).
With `COCCNc1nc(-c2ccccc2OC)nc2ccccc12`, the AC50 result is “inactive”.
On the same count and under the same terms, the value for `Cc1ccc(NS(=O)(=O)c2ccc(OCC(=O)Nc3cccc([N+](=O)[O-])c3)c(C)c2)cc1` was 2 µM (active); that for `COc1ccc(-n2c(=O)c(-c3cccs3)nc3cnc(N4CCN(C)CC4)nc32)cc1` was “inactive”; that for `CCOC(=O)c1[nH]c(COC(=O)CCOc2ccccc2OC)c(C(=O)OCC)c1C` was 4.47 µM (active).
Same read-out and setting: the value for `O=C(NCC1CCCO1)/C(=C\c1ccco1)NC(=O)c1ccccc1` (stereo not given) was “inactive”; that for `O=C(CCl)Nc1ccc(Oc2cnc3ccccc3n2)cc1` was 5.01 µM (active).
Still for that read-out and setting: the value for `N=c1n(CCN2CCOCC2)c2ccccc2n1CC(=O)c1ccc(Cl)c(Cl)c1` was 6.31 µM (active); that for `CN(Cc1ccccc1)S(=O)(=O)c1ccc(OCC(=O)N2CCOCC2)cc1` was “inactive”; that for `Cc1noc(C)c1C(=O)N1CCC[C@@]2(CCN(Cc3nccs3)C2)C1` was “inactive”.
Turning to `CC/C=C\CC[C@H](O)C1=CCCCC1=O`, the activity, negative = inhibition was 13.3% [at 11.4 µM].
With `Nc1nc2ncc(CNc3ccc(C(=O)N[C@@H](CCC(=O)O)C(=O)O)cc3)nc2c(=O)[nH]1`, the AC50 entry was “inactive”.
The same measure, in the same setting: with `CCCCCCCCCCCCCCCC[N+](C)(C)CCN(Cc1ccc(OC)cc1)c1ncccn1` the entry was “inactive”; with `Cc1ccc(C(=N)c2ccccc2Cc2cccc3ccccc23)c2ccccc12`, 1.26 µM (active).
Still for that read-out and setting: the value for `N#Cc1c(-n2ccnc2)cccc1-n1ccnc1` was 2.24 µM (active).
Same read-out and setting: the value for `O=C(O)C1=CCNCC1` was “inactive”.
As for `CCOC(=O)N/N=C1/C[C@@H](O)[C@@H](O)[C@@H]2[C@@H]3C(=O)N([C@@H](C)c4ccccc4)C(=O)[C@H]3CC[C@H]12`, the activity, negative = inhibition is 12.9% [at 11.4 µM].
For `O=P(O)(O)O[C@@H]1O[C@H](CO)[C@@H](O)[C@H](O)[C@@H]1O`, the activity, negative = inhibition was 38.5% [at 11.4 µM].
For `Nc1ncnc2c1nc(Br)n2[C@@H]1O[C@H]2COP(=O)(O)O[C@@H]2[C@H]1O`, the AC50 entry is “inactive”.
The same measure, in the same setting: the value for `COc1cc(C2C(C#N)=C(N)OC3=C2C(=O)CCC3)cc(OC)c1OC(=O)N1CCOCC1` (stereo not given) was “inactive”.
Turning to `O=C(c1ccccc1)[C@H](Nc1ccc2ccccc2c1)c1ccccc1`, the AC50 is 1 µM (active).
The same measure, in the same setting: the value for `CO[C@]1(NC(=O)C2SC(=C(C(N)=O)C(=O)O)S2)C(=O)N2C(C(=O)O)=C(CSc3nnnn3C)CS[C@H]21` (stereo not given in full) was “inactive”; that for `CN(/C=C/C(=O)C(F)(F)F)Cc1ccccc1` was 8.91 µM (active).
In the case of `CC(O)(P(=O)(O)O)P(=O)(O)O`, the AC50 entry was “inactive”.
Same read-out and setting: the value for `c1ccc(-c2nc(NCCCn3ccnc3)c3oc4ccccc4c3n2)cc1` was 0.158 µM (active); that for `COC(=O)c1ccccc1OCC(=O)N1CCN(c2ccc(OC)cc2)CC1` was 14.1 µM (active).
Same read-out and setting: the value for `CCc1ccc(/C=C\C(=O)N2CCc3ccccc3C2)cc1` was 4.47 µM (active); that for `C=CCN1CCc2cc(O)c(O)cc2[C@H](c2ccccc2)C1` was “inactive”.
In the case of `O=S(=O)(c1ccccc1)N1CN2CN(C1)CN(S(=O)(=O)c1ccccc1)C2`, the activity, negative = inhibition was -18.2% [at 11.4 µM].
As to `Cn1c(=O)c(-c2ccc(F)cc2)nc2cncnc21`, the AC50 entry was “inactive”.
With `CC(=NCC(=O)O)c1ccccc1`, the activity, negative = inhibition was 0.942% [at 11.4 µM].
On to `c1ncc(-c2ccc3c(c2)OCO3)c(NCCc2cnc[nH]2)n1`, for which the AC50 was 0.0398 µM (active).
As to `Cc1nn(-c2ccc(Cl)cc2)c2sc(C(=O)c3c(N)n(C)c(=O)n(C)c3=O)cc12`, the AC50 result is “inactive”.
As to `C[C@@H]1CCN=C(N)S1`, the AC50 result is “inactive”.
Turning to `Cc1ccc(C(=O)C(OC(=O)COc2ccccc2C)c2ccccc2)cc1` (stereo not given), the AC50 was 7.08 µM (active).
For the compound `N#Cc1cccc(-c2nccc(NCc3cccs3)n2)c1`, the AC50 was 3.98 µM (active).
For `COC(=O)[C@@]1(Cc2ccc(OC)cc2)[C@H]2c3cc(C(=O)N4CCCC4)n(CCc4c[nH]c5cc(F)ccc45)c3C[C@H]2CN1C(=O)c1ccccc1`, the AC50 was 3.98 µM (active).
For the compound `COC(=O)[C@@]1(Cc2ccc(OC)cc2)[C@@H]2C(=CC(=O)[C@H]2CC(=O)C(=O)N(C)C)CN1C(=O)c1ccccc1`, the AC50 entry is “inactive”.
Turning to `COc1cnc(-c2ccccn2)nc1Oc1ccc(Cl)c2ccccc12`, the AC50 is 14.1 µM (active).
Same read-out and setting: with `CC(C)(C)NC(=O)CN(Cc1cccs1)C(=O)CCC(=O)Nc1nccs1` the figure was 7.94 µM (active); with `O=C(O)c1cccnc1Nc1cccc(C(F)(F)F)c1`, “inactive”.
Consider `COc1cc(C(=O)NC(=S)Nc2ccc(Cl)c(C(=O)O)c2)cc(OC)c1OC`, for which the AC50 result was “inactive”.
For the compound `Nc1c2c(nc3ccccc13)CCC[C@H]2O`, the AC50 result is “inactive”.
The same measure, in the same setting: the value for `Fc1ccc(C2CC(c3ccco3)=NN2c2ccccc2)cc1` (stereo not given) was 2.24 µM (active); that for `CCNC(=O)c1ccc(-n2nc(C(F)(F)F)c3c2CCCC3)cc1` was 5.62 µM (active).
As to `CCCS(=O)(=O)N1CCCC(C(=O)N2CCOCC2)C1` (stereo not given), the AC50 result was “inactive”.
On the same count and under the same terms, with `CSc1ccc(CNc2ccccc2)cc1` the figure was 0.631 µM (active); with `CO/N=C(\C(=O)N[C@@H]1C(=O)N2C(C(=O)O)=C(COC(C)=O)CS[C@@H]12)c1csc(N)n1`, “inactive”.
In the case of `O=C(O)c1cccc(N2CCCC2=O)c1`, the AC50 is 31.6 µM (active).
Consider `CCCCOc1ccc(CC(=O)NO)cc1`, for which the activity, negative = inhibition is -1.35% [at 25.6 µM].
`COc1ccc(C(=O)NCc2ccc(-c3nc4ccccc4s3)cc2)cc1`: the AC50 was 7.94 µM (active).
Same read-out and setting: the value for `COc1ccccc1CNc1ncnc2ccc(-c3ccccc3C#N)cc12` was 7.94 µM (active); that for `c1ccc2oc(C3=NCCN3)cc2c1` was “inactive”.
The same measure, in the same setting: the value for `N#CCSc1nc2ccc(N3CCCCC3)cc2c(=O)n1Cc1ccccc1` was 7.94 µM (active); that for `NCCCCNCCCN` was “inactive”; that for `COC(Cn1c(C)c(C(C)=O)c(C(C)=O)c1C)OC` was “inactive”.
In the case of `N#Cc1c(-c2ccc(Cl)cc2)nc2n(c1=O)CCCS2`, the AC50 is 7.94 µM (active).
Take `CC(C)OCCCN1CN(S(=O)(=O)c2cccc(Cl)c2)c2nc3ccccc3nc21`: the AC50 is 3.16 µM (active).
